Assay [1] in a line: qHTS assay to identify small molecule antagonists of the estrogen related receptor (ERR) signaling pathway from Tox21 library - cell viability counter screen (AID 1224834). Further: nearly all actives have a fitted effect of over 30% in size. The essentials:
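Viability readout (CellTiter-Fluor fluorescence, 30 min at 37 C) multiplexed with the ERR assay; cells treated 17.5 h at 37 C with compounds delivered in DMSO.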

Assay [2] deals with Luciferin 4-monooxygenase (Photinus pyralis) (UniProt P08659). Kind of assay: qHTS assay to identify small molecule inhibitors of firefly luciferase (AID 1224835). Further: nearly all actives have a fitted effect of over 25% in size. The essentials:
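Biochemical qHTS: compounds run as interplate titrations against purified firefly enzyme, with D-luciferin and ATP each at its KM concentration. Light output recorded by CCD imaging.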
In general terms: In qHTS, concentration-response curves come from the screen itself.

Assay [3] is described as follows: qHTS assay to identify small molecule agonists of the constitutive androstane receptor (CAR) signaling pathway - cell viability counter screen (AID 1224836). Further: nearly all actives have a fitted effect of over 45% in size. The method in brief:
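23 h treatment, 37 C, 5% CO2. Cell line: HepG2 stably expressing hCAR with a CYP2B6-2.2kb construct. Co-treatment: PK11195, 0.75 uM final. Read-out: CellTiter-Fluor fluorescence intensity.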

Assay [4] is described as follows: qHTS assay to identify small molecule antagonists of the constitutive androstane receptor (CAR) signaling pathway - cell viability counter screen (AID 1224837). Further: nearly all actives have a fitted effect of over 45% in size. The essentials: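 Fluorescence from CellTiter-Fluor served as the viability signal. Human hepatoma HepG2 cells stably bearing hCAR and CYP2B6-2.2kb received compound plus CITCO (50 nM final) for 23 hr.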

In assay [5] the target is Nuclear receptor subfamily 1 group I member 3 (Homo sapiens) (UniProt Q14994). Kind of assay: qHTS assay to identify small molecule antagonists of the constitutive androstane receptor (CAR) signaling pathway (AID 1224838).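 Further: HepG2 cells stably expressing hCAR with CYP2B6 luciferase reporter stimulated by CITCO; nearly all actives have a fitted effect of over 40% in size.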 The essentials: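 Quantitative HTS in double-stable HepG2-CYP2B6-hCAR cells. After 4 h plating, cells get compound (15 concentrations) and CITCO at 50 nM final, incubate 24 h at 37 C, then ONE-Glo luminescence is read.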

The target is the same in assay [6]. Nature of the assay: qHTS assay to identify small molecule agonists of the constitutive androstane receptor (CAR) signaling pathway (AID 1224839). Further: nearly all actives have a fitted effect of over 15% in size. Further: potency means the concentration at half of the fitted maximal effect.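 On activation: HepG2 cells stably carrying human CAR and a CYP2B6 luciferase reporter.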 The method in brief: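 Compounds tested at 15 concentrations on HepG2 cells stably harbouring hCAR and CYP2B6-2.2kb reporter constructs, co-treated with PK11195 (0.75 uM final), 24 h at 37 C; luminescent reporter signal quantified.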

Assay [7] can be described thus: qHTS assay to identify small molecule antagonists of the estrogen related receptor signaling pathway with the pleiotropic PPARgamma coactivator (PGC) from Tox21 10K library - cell viability counter screen (AID 1224840; active means well fitted cell-killing curve with a large enough effect in the repeat runs, not every such curve was filed as active; further: nearly all actives have a fitted effect of over 40% in size). The method in brief: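 Compounds in DMSO, alongside positive and negative controls, were pinned onto PGC/ERR cells (2,000 per well). Exposure lasted 17.5 hours at 37 C, followed by a 30-minute CellTiter-Fluor incubation and fluorescence reading.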

Assay [8] in a line: qHTS assay to identify small molecule antagonists of the estrogen related receptor signaling pathway with the pleiotropic PPARgamma coactivator (PGC) from Tox21 10K library (AID 1224841; call rule not given here; further: actives are mostly falling curves and most rising ones were filed inactive; nearly all actives have a fitted effect of over 50% in size). The essentials:
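Compound exposure ran 18 hours at 37 C in PGC/ERR cells (2,000/well) that had first rested 6 hours in a 37 C/5% CO2 incubator. Luciferase activity was then detected with One-Glo after a 30-minute room-temperature step.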

Assay [9] is described as follows: qHTS assay to identify small molecule agonists of the estrogen related receptor signaling pathway with the pleiotropic PPARgamma coactivator (PGC) from Tox21 10K library (AID 1224842). Further: nearly all actives have a fitted effect of over 15% in size. The method in brief: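 PGC/ERR reporter cell line, 2,000 cells per well, incubated 6 h at 37 C before 23 nL compound in DMSO was added. After 18 h at 37 C, One-Glo luminescence read following 30 min at room temperature.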

Assay [10] has as its target Thyrotropin receptor (Homo sapiens) (UniProt P16473). Nature of the assay: qHTS assay to identify small molecule agonists of the thyroid stimulating hormone receptor (TSHR) signaling pathway (AID 1224843; calls by dose curve; further: nearly all actives have a fitted effect of over 45% in size). The essentials:
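Steps: seed 800 TSHR-HEK293 cells per well; add test compound and hold 30 min at ambient temperature; dispense cAMP-d2 then anti-cAMP cryptate; incubate 1 h at ambient; measure fluorescence intensity.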

Assay [11] is described as follows: qHTS assay to identify small molecule agonists of the hypoxia (HIF-1) signaling pathway - cell viability counter screen (AID 1224844; calls by dose curve; further: nearly all actives have a fitted effect of over 50% in size). The method in brief: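 Luminescent ATP content (CellTiter-Glo, 30 min, room temperature) served as the viability measure in HRE-bla ME-180 cells exposed to compounds for 17 hrs in low-serum medium (0.5% dialyzed FBS).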
Assay [12] can be described thus: qHTS assay to identify small molecule agonists of H2AX (AID 1224845; active means well fitted activation curve with a large enough effect in the signal ratio in the repeat runs, not every such curve was filed as active; the % refers to the signal ratio). The method in brief: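 Wild-type CHO-K1 cells, plated overnight, exposed 3hr at 37C to 15 concentrations (0.76% DMSO final). Lysed, then HTRF anti-pH2AX (S139) cryptate and anti-H2AX-d2 antibodies, 24 hr room temperature; 665/620 nm emission read.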
The nature of assay [13]: qHTS assay to identify small molecule agonists of H2AX - cell viability counter screen (AID 1224847; calls by dose curve; further: top concentration of the series differs between compounds; nearly all actives have a fitted effect of over 30% in size). The method in brief: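 Compounds tested at 15 concentrations were incubated 3 hr at 37C with wild-type CHO-K1 cells; cellular ATP-based luminescence (CellTiter-Glo) indicated viability.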
A short description of assay [14]: qHTS assay to identify small molecule antagonists of the estrogen related receptor (ERR) signaling pathway from Tox21 library (AID 1224848). Further: nearly all actives have a fitted effect of over 50% in size. The method in brief: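 Luminescent reporter read-out (ONE-Glo) from NTP's ERR cell line after 18 h treatment at 37 C with DMSO-dissolved Tox21 compounds; cells pre-plated 6 h beforehand at 2,000 per well.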
The nature of assay [15]: qHTS RealTime-Glo MT Cell Viability Assay in HepG2 cells - 24 hour (AID 1224867). Further: nearly all actives have a fitted effect of over 50% in size. The essentials: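 Luminescence read-out: viable HepG2 cells reduce a prosubstrate to a NanoLuc substrate, giving a signal proportional to live cell number. Reads taken at 0, 8, 16, 24, 32 and 40 h of compound exposure at 37 C.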
Assay [16] is described as follows: qHTS RealTime-Glo MT Cell Viability Assay in HEK293 cells - 32 hour (AID 1224868). The method in brief:
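Nonlytic real-time viability readout: viable cells convert prosubstrate to NanoLuc substrate, giving luminescence proportional to live cell number. HEK293, 600 cells/well, compound added after 5 h, continuous culture at 37 C.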

A short description of assay [17]: A CellTox Green Cytotoxicity Assay to monitor cytotoxicity in HEK293 cells - 0 hour (AID 1224869). Further: nearly all actives have a fitted effect of over 50% in size. The essentials: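 Each value comes from one timepoint of a single continuous run in which HEK293 cells with CellTox Green were exposed to compound for up to 40 h at 37 C, dye fluorescence rising with cell death.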
The nature of assay [18]: qHTS RealTime-Glo MT Cell Viability Assay in HepG2 cells - 40 hour (AID 1224870). Further: nearly all actives have a fitted effect of over 50% in size. The method in brief: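 HepG2 cells (600/well) mixed with RealTime-Glo MT reagent, settled 5 h at 37 C/5% CO2 before compound addition. Nonlytic NanoLuc luminescence from viable-cell prosubstrate reduction read repeatedly during 40 h treatment at 37 C.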
The nature of assay [19]: qHTS assay to identify small molecule agonists of the estrogen related receptor (ERR) signaling pathway from Tox21 library (AID 1224849; calls by dose curve; further: nearly all actives have a fitted effect of over 15% in size). As to conditions: ERR reporter cell line, ONE-Glo luciferase, 18 h; at 92.4 µM (top of the series) unless noted. The method in brief: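 We plated ERR reporter cells, waited 6 h, added compounds in DMSO by pin tool and incubated them 18 h at 37 C. ONE-Glo was then added and luminescence read after 30 min.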

The nature of assay [20]: qHTS assay to identify small molecule agonists of the hypoxia (HIF-1) signaling pathway (AID 1224846; active means well fitted activation curve with a large enough effect in the signal ratio in the repeat runs, not every such curve was filed as active; the % refers to the signal ratio). The essentials: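 Measured by blue/green FRET after loading CCF4-AM: beta-lactamase expressed from a hypoxia response element in ME-180 cells. Test agents were delivered in DMSO and left 17 hrs; cells had been plated 5 hrs earlier in low-serum (0.5% dialyzed FBS) medium.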

Values without a mark were called inactive. Inconclusive results are not listed. Active and inactive are the calls of the source. Unless noted, the call rests on the fitted dose curve; in most records, active means well fitted curve in the direction sought with a large enough effect in the repeat runs; inconclusive means weak or mixed curves; inactive means no such curve, though single readings can be large; an effect the other way counts as inactive or inconclusive.
On the % scale 0 is the no-effect control and ±100 the full control effect.

Nuclear receptor subfamily 1 group I member 3 (Homo sapiens), sequence (Q14994 whole entry, looked up): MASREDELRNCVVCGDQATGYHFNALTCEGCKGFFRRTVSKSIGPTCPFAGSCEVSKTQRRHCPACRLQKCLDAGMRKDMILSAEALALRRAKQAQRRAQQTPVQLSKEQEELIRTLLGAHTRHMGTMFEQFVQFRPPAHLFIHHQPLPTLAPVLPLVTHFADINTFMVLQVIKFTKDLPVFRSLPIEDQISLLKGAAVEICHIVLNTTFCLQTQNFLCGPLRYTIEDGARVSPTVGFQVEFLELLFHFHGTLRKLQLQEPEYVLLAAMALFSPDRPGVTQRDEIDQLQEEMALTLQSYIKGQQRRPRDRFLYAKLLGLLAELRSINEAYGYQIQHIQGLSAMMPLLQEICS
Luciferin 4-monooxygenase (Photinus pyralis), sequence (P08659 whole entry, looked up): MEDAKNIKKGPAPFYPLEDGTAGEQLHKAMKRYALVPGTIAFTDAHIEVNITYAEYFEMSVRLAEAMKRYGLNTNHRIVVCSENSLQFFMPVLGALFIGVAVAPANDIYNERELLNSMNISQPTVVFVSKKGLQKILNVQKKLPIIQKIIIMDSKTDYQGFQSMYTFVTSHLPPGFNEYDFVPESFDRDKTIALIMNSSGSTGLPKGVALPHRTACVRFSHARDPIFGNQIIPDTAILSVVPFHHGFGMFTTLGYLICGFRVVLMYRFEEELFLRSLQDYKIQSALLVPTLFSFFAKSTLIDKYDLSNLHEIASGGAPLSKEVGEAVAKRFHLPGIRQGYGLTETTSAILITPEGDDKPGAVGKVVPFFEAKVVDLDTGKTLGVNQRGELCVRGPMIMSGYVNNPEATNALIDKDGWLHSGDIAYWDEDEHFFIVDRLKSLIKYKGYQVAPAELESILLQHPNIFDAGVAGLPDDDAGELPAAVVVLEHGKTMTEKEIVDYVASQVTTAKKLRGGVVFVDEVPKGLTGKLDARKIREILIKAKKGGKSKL
Thyrotropin receptor (Homo sapiens), sequence (P16473 whole entry, looked up): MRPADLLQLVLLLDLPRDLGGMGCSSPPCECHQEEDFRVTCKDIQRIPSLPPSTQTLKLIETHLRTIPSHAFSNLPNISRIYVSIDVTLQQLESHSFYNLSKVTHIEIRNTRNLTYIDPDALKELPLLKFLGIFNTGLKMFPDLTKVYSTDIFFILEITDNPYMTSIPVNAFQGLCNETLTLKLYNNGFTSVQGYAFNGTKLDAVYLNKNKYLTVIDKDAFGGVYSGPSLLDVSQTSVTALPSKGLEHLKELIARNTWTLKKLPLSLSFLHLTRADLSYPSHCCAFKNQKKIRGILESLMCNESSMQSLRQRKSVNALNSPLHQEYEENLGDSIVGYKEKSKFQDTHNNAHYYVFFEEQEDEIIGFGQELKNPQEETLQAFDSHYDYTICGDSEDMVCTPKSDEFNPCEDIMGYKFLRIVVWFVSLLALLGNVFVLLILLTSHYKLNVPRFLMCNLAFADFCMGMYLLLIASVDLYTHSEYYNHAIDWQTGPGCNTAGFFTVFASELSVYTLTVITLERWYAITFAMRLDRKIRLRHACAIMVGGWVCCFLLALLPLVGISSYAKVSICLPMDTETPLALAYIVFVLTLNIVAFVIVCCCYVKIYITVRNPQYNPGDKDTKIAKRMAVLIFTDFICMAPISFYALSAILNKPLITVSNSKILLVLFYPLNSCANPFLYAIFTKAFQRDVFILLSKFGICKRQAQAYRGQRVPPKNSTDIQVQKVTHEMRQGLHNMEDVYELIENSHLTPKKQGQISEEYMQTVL

On to `O=c1[nH]c(=O)n([C@H]2C[C@H](O)[C@@H](CO)O2)cc1I`, for which the Potency result in assay [1], in [2], in assay [3], in [4], in assay [5] and in assay [7] was “inactive” throughout. Moreover, the Potency entry in assay [8], in [10], in assay [11], in assay [13], in assay [14] and in [15] was “inactive” throughout. The Potency result in assay [16], in assay [17] and in assay [18] was “inactive” in each case. Besides, the Potency in assay [6] is 11.9 µM (active). For the same molecule, the result in [9] and in [12] was inactive.

With `Cc1cc2c(cc1S(N)(=O)=O)S(=O)(=O)CCC2`, the Potency entry in assay [1], in [2], in [3], in [4], in assay [5] and in assay [6] was “inactive” throughout. The Potency result in assay [7], in assay [8], in [10], in assay [11], in assay [13] and in assay [14] was “inactive” in each case. Also, the Potency result in assay [15], in assay [16], in assay [17] and in [18] was “inactive” throughout. The result in assay [9] and in assay [12] was inactive.

For the molecule `Cn1cc(S(C)=O)c(=O)c2ccc(F)cc21` (stereo not drawn), the Potency result in assay [1], in assay [2], in [3], in [4], in [5] and in assay [6] was “inactive” throughout. For the same molecule, the Potency entry in [7], in [8], in assay [11], in [13], in assay [14] and in [15] was “inactive” each time. Besides, the Potency result in assay [16] and in [18] was “inactive” each time. Moreover, the molecule was called inactive in [9] and in assay [12]. Besides, the activity change, positive = activation in assay [19] is 0.0404% [at 42.5 µM].

In the case of `CCCCCCOC(=O)CCCCC(=O)OCCCCCC`, the Potency result in assay [1], in assay [2], in assay [3], in assay [4], in assay [5] and in assay [6] was “inactive” each time. The Potency result in [7], in assay [8], in [11], in assay [13], in assay [14] and in [15] was “inactive” each time. Besides, the Potency result in assay [16], in [17] and in assay [18] was “inactive” each time. Moreover, the call in assay [9], in assay [12] and in assay [20] was inactive. For the same molecule, the activity change, positive = activation in assay [19] is 5.81%.

As to `CC(C)=CCCC(C)CC(=O)O` (stereo not drawn), the Potency result in [1], in assay [2], in [3], in [4], in [5] and in assay [6] was “inactive” throughout. Moreover, the Potency entry in assay [7], in [8], in assay [11], in assay [13], in assay [14] and in [15] was “inactive” each time. The Potency result in [16] and in [17] was “inactive” each time. For the same molecule, the outcome in assay [9] and in [12] was inactive. The activity change, positive = activation in [19] was 3.83%.

In the case of `CN(C(=O)c1c(O)c2ccccc2n(C)c1=O)c1ccccc1`, the Potency result in assay [1], in [2], in assay [3], in assay [4], in assay [5] and in [6] was “inactive” throughout. The Potency entry in assay [7], in [8], in assay [11], in assay [13], in assay [14] and in [15] was “inactive” in each case. Further, the Potency entry in [16] was “inactive”. Also, the molecule was classed as inactive in [9], in [12] and in [20].

In the case of `C=C(C)CS(=O)(=O)O`, the Potency result in [1], in assay [2], in assay [3], in [4], in assay [5] and in assay [6] was “inactive” throughout. Moreover, the Potency result in assay [7], in [8], in assay [11], in assay [13], in assay [14] and in assay [15] was “inactive” in each case. Further, the Potency entry in assay [16], in assay [17] and in assay [18] was “inactive” in each case. The call in assay [9] and in assay [12] was inactive. Moreover, the activity change, positive = activation in assay [19] is 0.527%.

These data come from PubChem BioAssay (Tox21).
